Assay results taken from PubChem BioAssay AID1159580 (chemical genetic matrix, 2015).
Several values for one entry are separate records, joined by “and”; a condition that tells them apart may be missing. Identical values can stand only once. In all, about 5,500 compounds went through this assay and about 2,000 (36%) were called active. About 18% were inconclusive and are not listed. Cut-off read from the data, not from the text of the source: active = normalized growth mostly below about 0.91 (no sharp cut-off); inconclusive = no clear call, values can overlap the other calls; inactive = mostly above about 0.92. The list shows a part of the results.

Assay: chemical genetic growth profiling, strain panel (AID 1159580);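 note: tested at 20 µM; growth read once vehicle control cultures reached saturation at 30 °C; 1 = growth at the plate median or of vehicle wells; lower values mean less growth of the strain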
Conditions: S. cerevisiae deletion strains, growth OD

Measured: normalized growth

Cc1onc(-c2c(Cl)cccc2Cl)c1C(=O)N[C@@H]1C(=O)N2[C@@H]1SC(C)(C)[C@@H]2C(=O)O
inactive: locus YAL013W, strain DEP1, active compounds read low 1.02 | locus YAL021C, strain ccr4, active compounds read low 0.969 | locus YAL026C, strain drs2, active compounds read low 1.02 | locus YAL030W, strain snc1, active compounds read low 0.994 | locus YBL061C, strain skt5, active compounds read low 0.991 | locus YBR009C, strain hhf1, active compounds read low 1 | locus YBR021W, strain FUR4, active compounds read low 1.03 | locus YBR023C, strain chs3, active compounds read low 0.986 | locus YBR171W, strain sec66, active compounds read low 0.993 | locus YBR229C, strain ROT2, active compounds read low 1.01 | locus YBR231C, strain swc5, active compounds read low 0.963 | locus YBR279W, strain paf1, active compounds read low 0.993 | locus YCL011C, strain gbp2, active compounds read low 1.01 | locus YCL016C, strain dcc1, active compounds read low 1.03 | locus YCL029C, strain bik1, active compounds read low 0.996 | locus YCL069W, strain vba3, active compounds read low 0.995 | locus YCR088W, strain abp1, active compounds read low 0.975 | locus YDL005C, strain med2, active compounds read low 0.995 | locus YDL035C, strain GPR1, active compounds read low 1.04 | locus YDL040C, strain nat1, active compounds read low 0.988 | locus YDL074C, strain BRE1, active compounds read low 1.01 | locus YDL101C, strain DUN1, active compounds read low 1.01 | locus YDL134C, strain PPH21, active compounds read low 1.05 | locus YDL185W, strain tfp1, active compounds read low 0.991 | locus YDL192W, strain arf1, active compounds read low 0.993 | locus YDR001C, strain nth1, active compounds read low 0.97 | locus YDR069C, strain doa4, active compounds read low 0.991 | locus YDR101C, strain arx1, active compounds read low 0.994 | locus YDR137W, strain rgp1, active compounds read low 0.991 | locus YDR150W, strain NUM1, active compounds read low 1.02 | locus YDR159W, strain sac3, active compounds read low 0.975 | locus YDR162C, strain NBP2, active compounds read low 1.02 | locus YDR195W, strain ref2 0.889 | locus YDR297W, strain sur2, active compounds read low 0.973 | locus YDR318W, strain mcm21, active compounds read low 0.995 | locus YDR334W, strain swr1, active compounds read low 0.948 | locus YDR335W, strain msn5, active compounds read low 0.967 | locus YDR388W, active compounds read low 1 | locus YDR392W, strain spt3, active compounds read low 1.12 | locus YDR502C, strain sam2, active compounds read low 0.996 | locus YEL003W, strain gim4, active compounds read low 0.973 | locus YEL037C, strain rad23, active compounds read low 0.995 | locus YEL061C, strain CIN8 (second series), active compounds read low 0.971 | locus YEL061C, strain CIN8, active compounds read low 1.01 | locus YER015W, strain faa2, active compounds read low 0.991 | locus YER016W, strain bim1, active compounds read low 0.997 | locus YER110C, active compounds read low 0.992 | locus YER111C, strain swi4, active compounds read low 0.998 | locus YER155C, strain BEM2 (second series), active compounds read low 0.973 | locus YER155C, strain BEM2, active compounds read low 1.01 | locus YER167W, strain BCK2, active compounds read low 1.02 | locus YFR010W, strain ubp6, active compounds read low 0.97 | locus YGL078C, strain dbp3, active compounds read low 1 | locus YGL086W, strain mad1, active compounds read low 1.01 | locus YGL167C, strain pmr1, active compounds read low 0.976 | locus YGL173C, strain kem1, active compounds read low 0.961 | locus YGL227W, strain vid30, active compounds read low 0.981 | locus YGL240W, strain doc1, active compounds read low 0.951 | locus YGL248W, strain PDE1, active compounds read low 1.01 | locus YGL253W, strain hxk2, active compounds read low 1.02 | locus YGR078C, strain PAC10, active compounds read low 1.01 | locus YGR135W, strain pre9, active compounds read low 0.976 | locus YGR229C, strain SMI1, active compounds read low 1.02 | locus YGR252W, strain gcn5, active compounds read low 0.946 | locus YHR013C, strain ard1, active compounds read low 1.02 | locus YHR027C, strain rpn1, active compounds read low 0.997 | locus YHR030C, strain SLT2, active compounds read low 1.01 and 1.06 | locus YHR079C, strain IRE1 (second series), active compounds read low 0.989 | locus YHR079C, strain IRE1, active compounds read low 1.02 | locus YHR094C, strain hxt1, active compounds read low 0.994 | locus YHR129C, strain ARP1, active compounds read low 1.02 | locus YHR142W, strain chs7, active compounds read low 1.02 | locus YHR200W, strain rpn10, active compounds read low 0.991 | locus YIL066C, strain RNR3, active compounds read low 1.02 | locus YIL073C, strain SPO22, active compounds read low 0.988 | locus YIL125W, strain kgd1, active compounds read low 0.998 | locus YIR030C, strain dcg1, active compounds read low 1.01 | locus YJL092W, strain hpr5, active compounds read low 0.99 | locus YJL095W, strain BCK1 (second series), active compounds read low 0.983 | locus YJL095W, strain BCK1, active compounds read low 1 and 1.04 | locus YJL115W, strain asf1, active compounds read low 0.979 | locus YJL129C, strain trk1, active compounds read low 0.972 | locus YJL134W, strain LCB3, active compounds read low 1.01 | locus YJL154C, strain vps35, active compounds read low 0.978 | locus YJL164C, strain tpk1, active compounds read low 1.02 | locus YJL166W, strain qcr8, active compounds read low 0.957 | locus YJL168C, strain set2, active compounds read low 0.988 | locus YJL187C, strain SWE1 (second series), active compounds read low 1.01 | locus YJL187C, strain SWE1, active compounds read low 0.987 | locus YJR043C, strain POL32, active compounds read low 1.04
